According to the supplement of paper PMC7556523:
A number with no mark means an inactive call.

What was measured:
[1] = test system: Sporothrix brasiliensis CBS 133006; test: growth inhibition relative to untreated control; higher = more growth inhibition (more antifungal activity), active = 80 or more; extreme values may be limits of the assay; settings: 1 µM; 48 h
In short: (§1)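 Before testing, the reference isolates were kept in brain heart infusion broth with 2% glucose at 36°C for 7 days to give yeast-form cells. These cells, at 1 x 10^5 CFU/ml, received library compounds at a final 1 μM and were held 48 h at 35°C in 5% CO2. Growth was checked by eye under an inverted light microscope and quantified spectrophotometrically in quadruplicate, and the value is percent growth inhibition versus untreated cells.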

[2] = test system: Sporothrix schenckii ATCC 32286; test: as above; settings: 1 µM; 48 h
In short: as §1

SMILES: CCOc1ccc(-c2nc(NC(=O)CS(=O)(=O)c3ccccc3)sc2C)cc1
- growth inhibition [1]: 5.25%
- growth inhibition [2]: 0.5%

SMILES: COCC(C)NC(=O)CSc1ncnc2sc(-c3ccccc3)cc12 (centres undefined)
- growth inhibition [1]: 17.8%
- growth inhibition [2]: 14.2%

SMILES: CCc1ccc([C@@H]2C[C@H](C(F)(F)F)n3ncc(C(=O)NCc4ccc(OC)cc4)c3N2)cc1
- growth inhibition [1]: 15.5%
- growth inhibition [2]: 12.2%

SMILES: Cc1cc(Nc2ccncc2)n2nc(C)c(-c3ccccc3Cl)c2n1
- growth inhibition [1]: 5%
- growth inhibition [2]: 4.75%

SMILES: Cc1nn2c(O)c3c(nc2c1-c1ccc(F)cc1)CCCC3
- growth inhibition [1]: 7%
- growth inhibition [2]: 6.5%

SMILES: Cc1cc(C(=O)Nc2cnn(Cc3ccc(Cl)cc3Cl)c2)no1
- growth inhibition [1]: 5.75%
- growth inhibition [2]: 12%

SMILES: O[C@@H](c1cc(C(F)(F)F)nc2c(C(F)(F)F)cccc12)[C@H]1CCCCN1
- growth inhibition [1]: 6%
- growth inhibition [2]: 15.2%

SMILES: COc1nc2ccc(Br)cc2cc1[C@@H](c1ccccc1)[C@@](O)(CCN(C)C)c1cccc2ccccc12
- growth inhibition [1]: 21.5%
- growth inhibition [2]: 17.8%

SMILES: OC[C@H]1O[C@@H](n2c3ccc(Cl)cc3c3c(-c4cc5ccccc5o4)ncnc32)C(O)[C@H]1O (some centres undefined)
- growth inhibition [1]: 10.8%
- growth inhibition [2]: 18.8%

SMILES: Nc1ncc(-c2cn[nH]c2)cc1-c1nc2cc(Cl)cnc2[nH]1
- growth inhibition [1]: 12%
- growth inhibition [2]: 11%

SMILES: Cc1cc(NCC(C)C)c2[nH]nc(-c3ccccc3)c2n1
- growth inhibition [1]: 4.5%
- growth inhibition [2]: 0.75%

SMILES: Cc1cc(O)nc(-n2nc(C)cc2C)n1
- growth inhibition [1]: 4.75%
- growth inhibition [2]: 11.8%

SMILES: Nc1nccc2ccc(Oc3ccncc3)cc12
- growth inhibition [1]: 9.25%
- growth inhibition [2]: 14.2%

SMILES: COc1cc(OC)cc(C(=O)NCC2Cc3cc(Cl)cc(-c4ccncc4)c3O2)c1 (centres undefined)
- growth inhibition [1]: 17.5%
- growth inhibition [2]: 2%

SMILES: Cc1cc(Nc2ccc(C(F)(F)F)cc2)n2ccnc2n1
- growth inhibition [1]: 12.2%
- growth inhibition [2]: 1%

SMILES: OCc1ccc(-c2cncc(Nc3cccc(Cl)c3)c2)cc1
- growth inhibition [1]: 25.5%
- growth inhibition [2]: 6.75%

SMILES: Cc1ccccc1CN1CCC(O)(c2ccc(Cl)c(C(F)(F)F)c2)CC1
- growth inhibition [1]: 0%
- growth inhibition [2]: 0%

SMILES: c1ccc2c(c1)CN(CC1CC1)CC1(CCN(Cc3c[nH]c4cnccc34)CC1)O2
- growth inhibition [1]: 1.25%
- growth inhibition [2]: 0%

SMILES: CCc1c(C)nc(-n2nc(C)cc2NC(=O)c2ccccc2SC)[nH]c1=O
- growth inhibition [1]: 93.5% (active)
- growth inhibition [2]: 76.8%

SMILES: CN1CCC(c2cc(-c3ccncc3)c(-c3ccc(F)cc3)[nH]2)CC1
- growth inhibition [1]: 9%
- growth inhibition [2]: 10%

SMILES: O=C(Nc1nnc(-c2ccc(Cl)s2)o1)c1ccc(Cl)s1
- growth inhibition [1]: 27.8%
- growth inhibition [2]: 42%

SMILES: Cc1ccc(C(=O)Nc2ccc(S(=O)(=O)O)c3cc(S(=O)(=O)O)cc(S(=O)(=O)O)c23)cc1NC(=O)c1cccc(NC(=O)Nc2cccc(C(=O)Nc3cc(C(=O)Nc4ccc(S(=O)(=O)O)c5cc(S(=O)(=O)O)cc(S(=O)(=O)O)c45)ccc3C)c2)c1
- growth inhibition [1]: 28%
- growth inhibition [2]: 19%

SMILES: CN1CCN(c2nccc3nc(-c4ccc(F)c(F)c4)[nH]c23)CC1
- growth inhibition [1]: 0%
- growth inhibition [2]: 0%

SMILES: CC(C)(C)[C@H]1CC[C@H](CC2=C(O)C(=O)c3ccccc3C2=O)CC1
- growth inhibition [1]: 88% (active)
- growth inhibition [2]: 14%

SMILES: COC(=O)c1ccc(F)cc1NS(=O)(=O)c1cccc(-c2cnn(Cc3ccccc3)c2)c1
- growth inhibition [1]: 12%
- growth inhibition [2]: 20.2%

SMILES: Cc1cc(Cl)ccc1NC(=O)CCc1ccc(S(=O)(=O)NCC(C)C)cc1
- growth inhibition [1]: 9.75%
- growth inhibition [2]: 0%

SMILES: CS(=O)(=O)N1CCC(CCn2nc(Cc3cccc4ccccc34)c3c(N)ncnc32)CC1
- growth inhibition [1]: 5.5%
- growth inhibition [2]: 14%

SMILES: N#Cc1nc(-c2ccccc2F)oc1NCCc1ccccc1
- growth inhibition [1]: 3.75%
- growth inhibition [2]: 0%

SMILES: Cn1ncc2c(N3CCOCC3)nc(NCCc3c[nH]c4ccccc34)nc21
- growth inhibition [1]: 8.25%
- growth inhibition [2]: 0%

SMILES: CC(=O)Nc1ccc(NC(=O)c2cc(-c3cc(Cl)ccc3O)n[nH]2)cc1
- growth inhibition [1]: 9.5%
- growth inhibition [2]: 0%

SMILES: O=C(NCc1cc(Cl)cc(Cl)c1)c1c(C(F)(F)F)nc2ccccn12
- growth inhibition [1]: 21.5%
- growth inhibition [2]: 11.2%

SMILES: O=C(CCC1CCCCC1)Nc1cccc(-c2nnc(-c3ccco3)o2)c1
- growth inhibition [1]: 2.5%
- growth inhibition [2]: 2.5%
